Measured values as given in PubChem BioAssay (NCI).
Compounds without any hit were thinned out: in the full panel of roughly 83,000, 20% have a hit.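 96-well plates, one dose, 48 hours. Percent growth reported; active if below 10.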 The source made the active and inactive calls.

Experiments:
Assay in all cases: NCI-60 one-dose screen, 48 h (100 = growth as untreated, 0 = no growth, -100 = all killed)
Conditions in all cases: 10 µM unless noted
[1] = test system: NCI-H23 lung
[2] = test system: NCI-H226 lung
[3] = test system: NCI-H322M lung
[4] = test system: HOP-62 NSCLC
[5] = test system: NCI-H460 lung
[6] = test system: HOP-92 NSCLC
[7] = test system: NCI-H522 lung
[8] = test system: A549/ATCC NSCLC
[9] = test system: 786-0 renal
[10] = test system: COLO 205 colon

Measured: growth

CCN(CC)CCNC(=O)c1c(C)[nH]c(/C=C2\C(=O)Nc3ccc(F)cc32)c1C
inactive: [1] 21.4% | [2] 51.1% | [3] 31.4% | [4] 26% | [6] 30.3%
active: [5] 1.9% | [7] -46% | [8] 0.0489% | [9] -63.8% | [10] -80.3%

CCCCCCCC(=O)SCC/C=C/[C@@H]1CC(=O)NCc2cccc(n2)C2=N[C@@](C)(CS2)C(=O)N[C@@H](C(C)C)C(=O)O1
inactive: [9] 10.8%
active: [1] 2.23% | [2] -9.02% | [3] -5.77% | [4] -22.2% | [5] 5.88% | [6] -5.42% | [7] -12.7% | [8] 0.749% | [10] -61.8%

C=CC[n+]1c(/C=C/C=C2\N(C)c3ccccc3C2(C)C)sc2ccc(OC)cc21
active: [5] 7.84% | [6] -4.42% | [7] 3.52% | [10] -37.4%
inactive: [1] 11.6% | [2] 10.8% | [3] 26.2% | [4] 14.4% | [8] 16.6% | [9] 26.8%

C[C@@H](N)c1ccc(C(=O)Nc2ccnc3[nH]ccc23)cc1
inactive: [1] 45% | [2] 51% | [3] 41.5% | [4] 13.9% | [5] 47.9% | [6] 55.6% | [7] 11% | [8] 14.8% | [9] 33.2%
active: [10] 5.34%

Cc1ccc(NC(=O)NC(=O)CSc2nc3ccccc3nc2C)cc1
active: [9] -16.3%
inactive: [1] 42.6% | [2] 59.4% | [3] 95.1% | [4] 45% | [5] 64.9% | [6] 36.1% | [7] 40.8% | [8] 70.2% | [10] 81.1%

N#Cc1c(NC(=O)c2ccco2)[n+]([O-])c2cc(F)c(F)cc2[n+]1[O-]
inactive: [1] 82.7% | [2] 103% | [3] 103% | [4] 120% | [5] 106% | [7] 59.2% | [8] 97.1% | [9] 98.5% | [10] 98.3%
active: [6] -4.85%

COC(=O)[C@]12CC[C@@H](C)[C@H](C)[C@@H]1C1=CC[C@@H]3[C@@]4(C)C(C#N)=CC(C)=C4CC[C@@]3(C)[C@]1(C)CC2
inactive: [1] 78.2% | [2] 82.7% | [3] 108% | [4] 113% | [5] 89.3% | [6] 91.7% | [7] 78.1% | [8] 92.2% | [9] 93% | [10] 86.1%

ClCc1ccc(-c2ccc(Cn3cnc4nc(Cl)nc(Cl)c43)cc2)cc1
inactive: [1] 23.6% | [2] 29.1% | [3] 56.8% | [5] 14.3% | [6] 25.8%
active: [4] 8.06% | [7] -25.2% | [8] -6.5% | [9] -14% | [10] -14.1%

O=C(c1ccc(F)c(F)c1Nc1ccc(I)cc1F)N1CC(O)([C@@H]2CCCCN2)C1
active: [6] -47.8% | [10] -63.9%
inactive: [1] 13.9% | [2] 39.4% | [3] 13.5% | [4] 17.7% | [5] 18.8% | [7] 18.8% | [8] 14.2% | [9] 29.1%

CCCCN1C(=O)c2cccc3c(-c4ccc5c(c4)ncn5C4CCCCC4)ccc(c23)C1=O
inactive: [1] 96% | [2] 101% | [3] 101% | [4] 85.2% | [5] 110% | [6] 94.6% | [7] 69.6% | [8] 90.8% | [9] 106% | [10] 94%

CC(=O)OCCC/C(=C\c1ccc2ccccc2c1)[N+](=O)[O-]
active: [1] -42.3% | [2] -23% | [4] -27.5% | [6] -90.5% | [7] -80.3% | [8] -72.3% | [9] -93.4% | [10] -77.9%
inactive: [3] 83.2% | [5] 64.3%

Cn1ncc(Cl)c1-c1cc(C(=O)N[C@H](CN)Cc2cccc(F)c2)sc1Cl
inactive: [1] 33.4% | [2] 34.5% | [3] 28.6% | [4] 25.4% | [8] 18.4%
active: [5] 8.53% | [6] -27.5% | [7] 6.11% | [9] -14.3% | [10] -73.9%

Cn1ccnc1C(=O)/C=C/c1ccc(CC(=O)Nc2ccc(S(F)(F)(F)(F)F)cc2)cc1
active: [1] -12.7% | [2] -15.3% | [3] -5.16% | [4] -73% | [5] -37.9% | [6] 5.09% | [7] -51.1% | [8] -33.7% | [9] -82.7% | [10] -55.2%

CCc1nc2cc(/C=C/C(=O)NO)ccc2c(=O)n1CCc1ccc(F)cc1
active: [1] 1.11% | [4] -11.8% | [5] 4.24% | [6] -4.03% | [7] 3.72% | [8] 7.13% | [9] -23% | [10] -35.7%
inactive: [2] 20.3% | [3] 18.6%

C[C@@H](Oc1cc(-n2cnc3ccc(CN4CCN(C)CC4)cc32)sc1C(N)=O)c1ccccc1C(F)(F)F
active: [4] 4.73% | [5] 8.47% | [7] -13.5% | [8] 0.209% | [9] 6.39% | [10] -17.1%
inactive: [1] 32.9% | [2] 69.3% | [3] 63.8% | [6] 21.7%

CCCCOc1nc2cc(Cl)ccc2cc1/C=C/c1cc(/C=C/c2cc3ccc(Cl)cc3nc2OCCCC)n(-c2ccccc2)n1
inactive: [1] 83.3% | [2] 75.1% | [3] 92.5% | [4] 32.3% | [5] 98.3% | [6] 76.8% | [7] 61% | [8] 75.4% | [9] 64% | [10] 88.3%

Cn1cc(-c2ccc(F)c(C(F)(F)F)c2)nc1C1CCN(c2ncnc3[nH]ncc23)CC1
inactive: [1] 72.3% | [2] 55.3% | [3] 75.3% | [4] 52.1% | [5] 76.9% | [6] 65.3% | [7] 47.8% | [8] 50.4% | [9] 69.1% | [10] 84.4%

NC(=O)c1c(OCc2c(F)cc(Br)cc2F)nsc1NC(=O)NCCCCN1CCCC1
active: [2] 9.08% | [4] -29.7% | [5] -23.1% | [6] -1.17% | [7] -61.8% | [8] -15.6% | [9] -57.2% | [10] -78.7%
inactive: [1] 21.2% | [3] 15.4%

CN1CCN(CCCOc2cccc3nc(Nc4ccc(Cl)c(C(F)(F)F)c4)ccc23)CC1
inactive: [1] 18.8% | [2] 77.1% | [3] 15.9% | [4] 15.5% | [6] 10.2%
active: [5] -19.3% | [7] -40.6% | [8] 6.87% | [9] -42.9% | [10] -61.6%

O=C(c1c(F)ccc(NS(=O)(=O)N2CC[C@@H](F)C2)c1F)c1c[nH]c2ncc(-c3cnc(C4CC4)nc3)cc12
inactive: [1] 58.6% | [2] 62.3% | [3] 21.6% | [4] 37.7% | [5] 37.3% | [6] 35.7% | [7] 32.5% | [8] 33.8% | [9] 39.8%
active: [10] 0.255%

COc1cc(NC2CCC(=O)N2c2ccc(Cl)cc2Cl)cc(OC)c1OC (stereo not given)
inactive: [1] 99.4% | [2] 99.9% | [3] 97.3% | [4] 103% | [5] 102% | [6] 83.1% | [7] 99.9% | [8] 99.4% | [9] 103% | [10] 97.7%

Nc1ccc(S(=O)(=O)O)c2cc(S(=O)(=O)O)cc(O)c12
inactive: [1] 110% | [2] 105% | [3] 117% | [4] 107% | [5] 108% | [6] 124% | [7] 103% | [8] 104% | [9] 101% | [10] 105%

CCCc1cc2cc(-n3nc(C)c4c3CC(C)(C)CC4=O)cc(NC3CCC(O)CC3)c2c(=O)[nH]1 (stereo not given)
active: [6] -25.7% | [10] -10.1%
inactive: [1] 29.8% | [2] 33.8% | [3] 58.2% | [4] 28.5% | [5] 17.6% | [7] 40.8% | [8] 21% | [9] 26.1%

CCc1nc2ccc(Cc3ccc(C(=O)NO)cc3)cc2c(=O)n1CCc1ccccc1
active: [1] -67.9% | [2] -28.5% | [4] -43.4% | [5] 0.149% | [6] -29.5% | [7] -86.5% | [8] -41.7% | [9] -58.3% | [10] -69.7%
inactive: [3] 12.1%

NC(=O)Nc1cc(-c2cccc(F)c2)sc1C(=O)N[C@H]1CCCNC1
active: [1] -15.3% | [2] 6.7% | [3] -17.8% | [4] -39.2% | [5] -21.6% | [6] -69.2% | [7] -19.2% | [8] -35.4% | [9] -82.8% | [10] -65.3%

CN1CC[C@@H](c2c(O)cc(O)c3c(=O)cc(-c4ccccc4Cl)oc23)[C@@H]1CO
active: [1] -26.5% | [2] 7.7% | [3] -1.67% | [4] -21.2% | [5] 4.14% | [6] -2.24% | [7] -13.8% | [8] 4.56% | [9] 4.31% | [10] -64.5%
